# Compound activity deposited in PubChem by several laboratories.
# HSF1 inhib: HSF1 inhibition; NIH3T3-HGL HSE-luciferase, MG132-induced, luminescence 8 h; active compounds read low; activity change, negative = inhibition, % at 7.5 µM (by protocol); 300,000 compounds, 0.77% hits; AID 2098;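 active = more than half of replicate wells show activity change below -50%, luminescence cut by over half; inconclusive = some wells, but at most half, below -50%; inactive = no replicate well below -50%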;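 also: luciferase reports HSF-1 transcriptional activity via heat shock element; 0% = median of DMSO wells and -100% = zero luminescence signal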
# MITF act: activators of MITF-driven TRPM1 promoter activity in SK-MEL-5 cells; SK-MEL-5 TRPM1-promoter luciferase, 24 h; % of positive control, neutral wells = 0; activation, % at 12.5 µM; 300,000 compounds, 0.75% hits;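 active = mean activation of at least 80% with every replicate also reaching 80%; inconclusive = mean reaches 80% but some replicate falls short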;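 also: 0% = neutral control wells and 100% = parthenolide positive control wells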
# esBAF inh: SWI/SNF esBAF complex inhibition; 350,000 compounds, 2% hits; mouse ES cells, Bmi1-luciferase knock-in reporter, 24 h; 100% = twice the neutral-well signal; reporter increase, % at 12.5 µM; AID 602393; in the data active = activation above about 40%; inconclusive = no clear call, values can overlap the other calls;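 also: 0% = median of the plate's neutral control wells and 100% = double that signal; a rise in the Bmi1 reporter signal indicates esBAF inhibition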
# Wnt act: Wnt/beta-catenin pathway activation. AID 743398. activation, % at 9.35 µM. 300,000 compounds, 1.2% hits. Wnt/beta-catenin reporter cell assay, activator, plate reader; in the data active = activation above about 30%, passing the limit was not always enough; inconclusive = no clear call, values can overlap the other calls;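 also: 0% = neutral control wells and 100% = positive control wells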
# HSF1 activator: increases HSF-1 driven luciferase reporter signal. activation, % at 9 µM. 300,000 compounds, 1.7% hits. NIH3T3-HGL HSF-1 luciferase reporter, MG132, 8 h; 100% = twice DMSO control signal;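 active = mean replicate activation of at least 50% with a set share of replicates each reaching 50%; inconclusive = only one of those two conditions met; inactive = mean below 50% and too few replicates reaching it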;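 also: 0% = median of the neutral control wells and 100% = twice that signal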
# SMARCA2 act: SMARCA2 function activation, primary screen; 370,000 compounds, 1% hits; MG213 cells, MMTV-luciferase reporter, dexamethasone, overnight; activation, % at 9.1 µM; AID 652017; in the data active = activation above about 7.8%;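 also: 0% = vehicle wells and 100% = reference activator wells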
# Active calls of the source: *; ? = inconclusive; . = no result shown. Hits are enriched below; roughly 4.3% of the tested compounds scored in any of these assays.
SMILES,HSF1 inhib,MITF act,esBAF inh,Wnt act,HSF1 activator,SMARCA2 act
COc1ccc(C(=O)NCCn2ccc3ccccc32)cc1,29.3,97.6*,43.8*,.,38.7,1.9
CCC(=O)N(CCC(c1ccco1)c1ccccc1OC)Cc1cccs1 (stereo not given),-75.0*,-9.9,-9.5,.,-82.0,-2.5
S=C(NCc1ccccn1)Nc1ccccc1Cl,36.4,2.2,.,.,63.2*,7.0
O=C(Nc1ccccc1-c1ccccc1)c1ccc(=O)[nH]n1,7.4,56.0,43.5*,-1.5,21.9,1.4
CCCC(=O)Nc1ccc2c(c1)C(=O)N(C)[C@H]1CC[C@@H](CC(=O)O)O[C@@H]1CO2,.,.,-14.8,.,.,.
C[C@H](CO)N1C[C@H](C)[C@@H](CN(C)C(=O)CN(C)C)Oc2cc(C#CC3CC3)ccc2S1(=O)=O,.,.,4.3,.,.,.
O=C(C[C@@H]1CC[C@@H](NC(=O)C2CCC2)[C@H](CO)O1)Nc1nccs1,.,.,-2.4,.,.,.
C/C(=N\NC(=O)c1c(C)nc2ccccn12)c1ccc(N2CCOCC2)cc1,-0.5,3.6,.,-6.4,8.1,-0.4
Cc1cccc(NC(=O)c2ccc(S(=O)(=O)N(C)C)cc2)n1,.,11.0,49.4*,.,.,3.1
CO[C@@H]1CN(C)C(=O)c2ccc(NC(C)=O)cc2OC[C@H](C)N(C(=O)Cc2cccnc2)C[C@H]1C,.,.,-0.5,.,.,.
Cc1cc(=O)oc2cc(NC(=O)c3cc(F)ccc3F)ccc12,.,63.8,53.0*,43.8*,.,0.8
Cc1cc(N)n2ncc(-c3ccc(F)cc3)c2n1,21.3,73.5,57.6*,.,32.3,0.2
COc1ccc(C(=O)Nc2ccc(C3(C#N)CCCC3)cc2)cc1,14.9,11.7,1.1,7.0,41.0,-0.1
Cc1nonc1OCCNCCNc1ccc([N+](=O)[O-])cc1Cl,36.2,-0.7,.,-0.4,77.1*,1.3
CNC(=S)N/N=C/c1c(Cl)cccc1Cl,-59.0*,-0.4,-9.1,.,-66.8,0.8
CN1C(=O)c2cc(NC(=O)Cc3ccccc3)ccc2OC[C@H]2O[C@H](CC(=O)NC3CCC3)CC[C@H]21,.,.,1.9,.,.,.
O=C(C[C@H]1CC[C@H]2[C@@H](COC[C@H](O)CN2Cc2cccc(-c3ccncc3)c2)O1)N1CCOCC1,.,.,2.8,.,.,.
N#C/C(=N\Nc1ccc(F)cc1)C(=N)N1CCCCC1,39.1,114.5*,12.7,.,43.9,7.8*
Cc1ccc(C)c(Nc2nc(N)c3ccccc3n2)c1,-15.2,47.0,.,33.1*,-25.5,4.1
Cc1csc(=O)n1CC(=O)OCc1cccc2ccccc12,15.8,.,57.9*,25.3,25.6,3.8
CN1CCN(C(=O)C[C@H]2C=C[C@H](NC(=O)c3ccc4c(c3)OCO4)[C@H](CO)O2)CC1,.,.,2.3,.,.,.
C[C@@H]1CN([C@@H](C)CO)C(=O)c2cc(NC(=O)NC3CCCCC3)ccc2O[C@@H](C)CCCCO[C@H]1CN(C)C,.,.,2.1,.,.,.
O=C(N/N=C/c1ccc2c(c1)OCO2)c1ccc2c(c1)OCO2,1.7,57.9,36.4,25.3,5.9,1.8
Cc1nc2c(-c3ccccc3)c(C)nn2c(N)c1-c1ccccc1,5.3,86.5*,.,.,12.5,4.7
COc1ccc(C(=O)Nc2ccc3ccccc3c2)cc1OC,25.5,.,85.6*,15.3,63.6*,5.2
SMILES,HSF1 inhib,MITF act,esBAF inh,Wnt act,HSF1 activator,SMARCA2 act
COCC(=O)Nc1ccc2c(c1)[C@H]1C[C@@H](CC(=O)N3CCCCC3)O[C@H](CO)[C@H]1O2,.,.,-2.4,.,.,.
C[C@@H]1CN([C@H](C)CO)C(=O)Cc2cc(NS(=O)(=O)c3cn(C)cn3)ccc2O[C@H]1CN(C)C,.,.,-2.2,.,.,.
O=C(Nc1ccc2c(c1)OCCO2)c1ccc(Br)o1,19.1,48.4,17.4,54.5*,39.4,5.5
C=C(C)CSc1nncn1/N=C/c1ccc(OC)cc1,1.3,98.3*,49.6*,.,28.1,6.2
COc1ccc(N=Cc2ccc(-c3ccccc3)o2)cc1,-3.4,8.5,.,-0.7,-1.2,0.2
C[C@@H]1CN([C@H](C)CO)C(=O)Cc2cc(NS(=O)(=O)c3ccc(Cl)cc3)ccc2O[C@@H]1CN(C)S(C)(=O)=O,.,.,-4.2,.,.,.
Cc1ccc(C)c(Sc2ccc(NC(=O)CCl)cc2)c1,31.7,.,.,.,74.6*,-2.4
Cc1ccc(OCc2ccc([N+](=O)[O-])cc2)c([N+](=O)[O-])n1,17.0,138.8*,.,33.2*,12.6,2.1
C[C@H]1CN([C@@H](C)CO)C(=O)c2cc(NC(=O)NC3CCCCC3)ccc2O[C@@H]1CN(C)C(=O)Nc1ccc(C(F)(F)F)cc1,.,.,-1.4,.,.,.
Cn1nc(C(F)(F)F)cc1-c1ccc(/C=C(\C#N)C(=O)c2ccccc2)s1,-1.9,.,.,15.8,21.5,-0.2
COc1cc([C@@H]2c3cc4c(cc3[C@H](O)[C@H]3COC(=O)[C@H]23)OCO4)cc(OC)c1OC,-69.3*,-58.6,-7.4,-19.6,-74.1,0.5
CO[C@@H]1CN(C)C(=O)c2cc(NC(=O)Nc3c(C)noc3C)ccc2OC[C@@H](C)N(CC2CC2)C[C@H]1C,.,.,-2.7,.,.,.
Cc1csc(NC(=O)c2cnccn2)n1,6.4,.,22.0,.,9.7,0.6
S=C(c1ccc(-c2ccc(Cl)cc2Cl)o1)N1CCCC1,38.6,.,.,33.0*,46.3,0.2
C[C@@H]1CN([C@H](C)CO)C(=O)c2cccc(NS(=O)(=O)c3cccs3)c2O[C@@H]1CN(C)S(C)(=O)=O,.,.,-3.1,.,.,.
O=C(CC(=O)c1ccccc1[N+](=O)[O-])c1ccccc1,-69.8*,.,.,.,-76.0,.
O=C(c1cccc(F)c1)N1C[C@H]2[C@@H](c3ccccc31)[C@@H](CO)N2C(=O)C1CCCCC1,.,.,-3.2,.,.,.
N#CC(=C1CCCC1)c1nc(-c2ccccc2)cs1,47.1,120.6*,.,.,85.6*,6.2
Oc1ccc(-c2csc(Nc3ccccn3)n2)cc1,30.3,56.2,20.4,24.4,63.3*,2.7
CCOc1ccc(C(=O)N2CCc3ccccc32)cc1,13.7,.,49.8*,-1.3,30.4,5.0
c1ccc2c(c1)CCc1c(-c3ccncc3)n[nH]c1-2,.,-13.9,33.0,44.1*,.,0.6
COc1cccc(N/C(SCc2ccccc2C)=C(/C#N)C(=O)NCc2cccs2)c1,13.8,-1.2,5.3,.,14.6,4.4
C[C@@H]1CN([C@H](C)CO)C(=O)c2cc(NC(=O)c3ccncc3)ccc2O[C@@H]1CN(C)C,.,.,0.4,.,.,.
COc1cc(C(=O)Nc2cccc(-c3nc4cc(C)ccc4o3)c2)cc(OC)c1OC,-12.8,24.1,.,8.3,-3.6,1.2
C/C(=N\O)c1ccc2[nH]ccc2c1,8.7,36.1,27.5,.,19.0,0.8
CCC(=O)N1[C@H](CO)[C@@H]2c3ccccc3N(S(=O)(=O)c3ccccc3F)C[C@@H]21,.,.,-3.8,.,.,.
